Compound activity deposited in PubChem BioAssay by National Center for Advancing Translational Sciences (NCATS).
In the library only some 3.6% were active in any assay of this set; here they are far more common.
TSHR ag: qHTS Assay for Agonists of the Thyroid Stimulating Hormone Receptor | 73,000 compounds, 0.48% hits | Potency, µM (titrated, usually from 57.1 µM), without a hit: at the highest dose activation, usual class: activators | AID 926, 2007 | HEK293-CNG-TSHR cells (CNG channel as cAMP sensor), membrane potential dye, cAMP; active = well fitted activation curve with a large enough effect in the main read-out, with a control signal flat, not every such curve was filed as active; inconclusive = small, poorly fitted or top-dose-only effect, or a change in a side signal; inactive = no such curve, though single readings can be large or run the other way; % of control where 0% means no effect;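 also: the control signal comes from parental cells without the receptor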
Target sequence (P16473 whole entry, looked up): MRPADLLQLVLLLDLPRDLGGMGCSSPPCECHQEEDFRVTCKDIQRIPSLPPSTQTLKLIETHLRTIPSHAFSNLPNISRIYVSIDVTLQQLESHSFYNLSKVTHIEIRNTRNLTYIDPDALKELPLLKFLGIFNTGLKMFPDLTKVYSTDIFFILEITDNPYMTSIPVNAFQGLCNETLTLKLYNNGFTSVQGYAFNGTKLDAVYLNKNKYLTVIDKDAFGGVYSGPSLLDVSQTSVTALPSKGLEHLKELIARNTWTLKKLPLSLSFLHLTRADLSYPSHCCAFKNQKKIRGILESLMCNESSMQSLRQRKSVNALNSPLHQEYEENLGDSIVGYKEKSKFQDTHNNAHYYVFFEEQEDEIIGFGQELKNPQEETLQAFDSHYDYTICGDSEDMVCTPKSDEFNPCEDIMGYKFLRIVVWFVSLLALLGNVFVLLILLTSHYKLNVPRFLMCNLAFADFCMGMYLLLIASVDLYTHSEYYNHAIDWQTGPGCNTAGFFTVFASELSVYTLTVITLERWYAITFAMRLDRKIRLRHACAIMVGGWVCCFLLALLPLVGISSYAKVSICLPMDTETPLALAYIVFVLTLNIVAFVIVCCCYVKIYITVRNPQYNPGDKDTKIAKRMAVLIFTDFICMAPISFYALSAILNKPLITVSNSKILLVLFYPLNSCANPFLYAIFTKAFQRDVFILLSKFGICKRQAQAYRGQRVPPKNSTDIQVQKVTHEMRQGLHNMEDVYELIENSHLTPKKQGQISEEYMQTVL
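HEK 293 cells stably expressing TSHR and a cAMP-gated CNG channel; parental CNG-only cells as counterscreen. Cells preloaded 60 min with membrane potential dye plus 100 uM RO 20-1724, then compound 30 min; fluorescence read at 590 nm.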
CRE Fsk mod: Cell signaling CRE-BLA (Fsk stim); CHO CRE-bla reporter (cAMP response element driving beta-lactamase), forskolin EC10, beta-lactamase ratio; AID 662, 2007; Potency, µM (top dose mostly 38.2 µM), for inactives: at the highest dose activity change, negative = inhibition, actives largely listed as activators; 71,000 compounds, 2.5% hits; active = well fitted activation curve with a large enough effect in the signal ratio, with a control signal flat, not every such curve was filed as active; inconclusive = small, poorly fitted or top-dose-only effect, or effect the other way, or a change in a side signal; the % refers to the signal ratio; also: % of control where 0% means no effect
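Titrated compounds plus EC10 NKH 477 on CHO CRE-bla cells, 3 h, 37 °C. CCF4, 2 h RT. Ratio 460/530 nm → AC50.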
ERK AVP block: qHTS Assay for Inhibitors of the ERK Signaling Pathway using a Homogeneous Screening Assay; HEK293-V1b, vasopressin-stimulated pERK AlphaScreen; Potency, µM (series often up to 57.5 µM), without a hit: at the highest dose activity, negative = inhibition, usual class: inhibitors; 72,000 compounds, 0.99% hits; AID 995, 2007; also: % is scaled to controls: 0 for no effect and ±100 for the full control effect; nearly all actives have a fitted effect of over 55% in size
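HEK293 cells stably expressing V1b receptor, seeded overnight in 1% FBS, were treated with compounds for 30 min at 37C, then stimulated 5 min with 25 nM vasopressin; phospho-ERK read by AlphaScreen SureFire after lysis.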
HEK293 cAMP cs: qHTS Assay for Agonists of the Thyroid Stimulating Hormone Receptor: Activators of Intracellular cAMP Concentrations in Parental HEK 293. parental HEK293 CNG cAMP sensor, membrane potential fluorescence. Potency, µM (series often up to 57.1 µM), for the others: top-dose activation, usual class: activators. 73,000 compounds, 2.5% hits; also: % of control where 0% means no effect; nearly all actives have a fitted effect of over 55% in size
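Counterscreen for endogenous-receptor signalling: CNG-channel HEK 293 cells report cAMP rise by membrane depolarization. After 60 min dye equilibration with 100 uM RO 20-1724, compounds incubated 30 min before bottom-read fluorescence at 590 nm.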
IkB sig inh: IkB Signaling; ABC-DLBCL IkBa-CBG/CBR dual luciferase ratio, 4 h; response scale: scaled: untreated 0%, proteasome inhibitor 100%; Potency, µM (doses to about 57.1 µM), inactives show top-dose IkBa stabilization activation; 110,000 compounds, 0.04% hits; active = well fitted curve in the direction sought with a large enough effect in the signal ratio, not every such curve was filed as active; inconclusive = small, poorly fitted or top-dose-only effect, or a change in a side signal; the % refers to the signal ratio;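 also: the direction sought is a rising ratio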
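Curves were fitted separately to fusion (green), unfused (red) and ratio luminescence, then classed by r2, magnitude and activity. Cells: OCI-Ly3, 4 h compound plus doxycycline at 37C; 10 uM MG-132 defined full response.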
* marks the source's active call; other numbers are inactive results; ? = inconclusive; nt = not tested or not shown; [ ] = remark or other dose. Unless noted, calls follow the shape of the dose curve; as a rule, active = well fitted curve in the direction sought with a large enough effect; inconclusive = small, poorly fitted or top-dose-only effect, or another doubt; inactive = no such curve, though single readings can be large; an effect the other way counts as inactive or inconclusive. Potency is read from the fitted curve at half-maximal effect.

SMILES | TSHR ag | CRE Fsk mod | ERK AVP block | HEK293 cAMP cs | IkB sig inh
Cc1ccccc1-n1nnnc1SCc1csc(-c2ccccc2)n1 | ? | 0% | 7% | 3.2µM* | ?
CCOC(=O)C1=C(C)OC(N)=C(C#N)C1C1CCCCC1 (stereo unspecified) | ? | -2% | -24% | 25µM* | 1%
COC(=O)c1c(Cl)c(Cl)c(C(=O)OC)c(Cl)c1Cl | nt | nt | -29% | nt | nt
Cc1onc(-c2ccccc2Cl)c1C(=O)Nc1cccc2cccnc12 | ? | ? | 9% | ? | ?
CCc1cccc(Nc2cc(C)nc3ncnn23)c1 | ? | 26% | -2% | ? | 3%
CC1CCCN(C(=O)c2cc3c(-c4ccc(Cl)cc4)nn(C)c3s2)C1 (stereo unspecified) | ? | 3.2µM* | -14% | 10% | 1%
Cn1c(=O)c2c(SCC(=O)NCc3ccco3)nc(CC(C)(C)C)nc2n(C)c1=O | ? | ? | nt | ? | 3%
Nc1ccccc1CCCC(=O)O | 1%[11.4 µM] | -1%[7.6 µM] | -4%[11.5 µM] | -1%[11.4 µM] | -1%[11.4 µM]
COc1ccc(O)c(/C=c2/sc3nc4cc(C)c(C)cc4n3c2=O)c1 | ? | ? | 3% | 32µM* | ?
Cc1cc2n(n1)C(c1ccc(N(C)C)cc1)Nc1ccccc1-2 (stereo unspecified) | -3% | 7.9µM* | -13% | -16% | 2%
CCOC(=O)c1c(NC(=O)c2nn(CC)cc2Br)c(C#N)cn1-c1ccccc1 | 13% | 2.5µM* | -30% | 24% | ?
c1ccc(OCCSc2nnnn2C2CCCCC2)cc1 | ? | 9% | -4% | 25µM* | -2%
COc1ccc(N2CCN(Cc3nc4c(c(=O)[nH]c(=O)n4C)n3Cc3ccccc3C)CC2)cc1 | nt | nt | nt | nt | 0%
O=C(Nc1ccc(F)cc1)c1ccc(S(=O)(=O)NCC2CCCO2)cc1 (stereo unspecified) | ? | 5% | -9% | 3.2µM* | -1%
Cc1sc2ncnc(NCc3ccco3)c2c1C | ? | ? | ? | ? | 1%
CCn1c(SCC(N)=O)nc2c(c1=O)C1(CCCC1)Cc1ccccc1-2 | ? | 4µM* | -22% | ? | ?
COc1ccc(C(=O)N2CCC3(CCCN(Cc4nccs4)C3)CC2)cc1 | ? | -18% | 12% | ? | -2%[11.4 µM]
c1ccc(CCc2ccccc2-c2nc(-c3ccccn3)no2)cc1 | ? | ? | 8% | 25µM* | ?
CCCCOC(=O)C1Cc2ccccc2C(=O)O1 (stereo unspecified) | 5% | -4% | 6% | 1% | -1%
c1ccc(-c2ccc(-c3ccc(C4=NCCN4)cc3)o2)cc1 | 5%[11.4 µM] | 0.5µM* | 24%[11.5 µM] | 0%[11.4 µM] | -4%[11.4 µM]
O=C(Nc1nc2ccccc2n1CCOc1ccccc1Cl)c1ccccc1 | nt | nt | nt | nt | -1%
O=C(Nc1ccc(N2CCN(c3ccc(F)cc3)CC2)c(C(=O)O)c1)c1cccs1 | nt | nt | nt | nt | 1%
Cc1cc2n(n1)C(c1ccccc1)Nc1ccccc1-2 (stereo unspecified) | 3%[11.4 µM] | 21% | 1% | 2% | -2%
O=C(Cc1ccccc1)N1CCC(c2nc(-c3ccc(F)cc3)no2)CC1 | ? | -1% | 20µM* | ? | ?
COCCn1nnnc1C(c1ccccn1)N1CCN(c2cc(C)ccc2C)CC1 (stereo unspecified) | ? | 0% | 5% | ? | 1%
SMILES | TSHR ag | CRE Fsk mod | ERK AVP block | HEK293 cAMP cs | IkB sig inh
Cc1ccccc1C(=O)N1CCN(c2ccc(NC(=O)c3ccco3)cc2Cl)CC1 | -7% | ? | 32µM* | -2% | ?
CCn1c(CNc2nc(-c3ccccc3)cs2)nnc1SCC(=O)NCc1ccco1 | -1%[11.4 µM] | -25% | 3% | 2% | 0%
CC(C)C[C@H]1C(=O)N2CCC[C@@H]2[C@]2(O)O[C@](NC(=O)[C@@H]3C=C4c5cccc6[nH]c(Br)c(c56)C[C@H]4N(C)C3)(C(C)C)C(=O)N12 | 0% | 4µM* | -21% | -16% | ?
CCc1ccc(CCC(=O)Nc2ccc(C)cc2C)o1 | 9% | -2% | -5% | 11% | -4%
CCn1c(SCC(=O)NCc2ccco2)nnc1C(C)C | 4% | ? | 12% | 1% | ?
CCOc1cc2[nH]c(=S)n(CCCN3CCOCC3)c(=O)c2cc1OCC | 3% | 0% | ? | 13% | 1%
CSc1oc(-c2ccccc2)nc1S(=O)(=O)c1ccc(C)cc1 | 7%[11.4 µM] | ? | 75% | 20%[11.4 µM] | -1%
COC(=O)[C@@]1(Cc2ccc(F)cc2)[C@H]2c3cc(C(=O)N4CCCC4)n(Cc4ccccc4)c3C[C@H]2CN1C(=O)c1ccccc1 | ? | -1% | -6% | ? | nt
CCOC(=O)CNC(=O)c1sc2nc(C)cc(C)c2c1N | -2% | 29% | -15% | 1% | -3%
COc1ccc(CN2C(=O)C3C4C=CC(C4)C3C2=O)cc1 (stereo unspecified) | 24% | -5% | -3% | 13% | 0%
CSCCC(N=CC1=C(O)CC(C)(C)CC1=O)C(=O)O (stereo unspecified) | 0% | 3% | -17% | 3% | 0%
Cc1ccc(NC(=O)CCC(C(=O)O)N2C(=O)c3ccccc3C2=O)cc1 (stereo unspecified) | 3% | -2% | 10% | 13% | -1%
COc1ccc(C)cc1NC(=O)CSc1nnc(-c2cc3cccc(OC)c3o2)n1N | ? | 21% | -7% | 16µM* | -1%
CC(CCc1ccccc1)NC(=O)c1cc2sccc2n1C (stereo unspecified) | 25µM* | nt | nt | 41% | nt
Cc1ccc(-c2noc(C3CCCN(C(=O)c4c(F)cccc4F)C3)n2)cc1 (stereo unspecified) | ? | ? | ? | 7.9µM* | ?
O=C(CSc1nc(-c2ccccc2)nc2c1CCCC2)N1CCOCC1 | 13µM* | 1% | -9% | 23% | 1%
CCOC(=O)c1cn(-c2ccccc2)nc1-c1ccncc1 | 23% | 10µM* | ? | 4% | 0%
c1ccc(C2(c3ccccc3)OCC(Cn3cncn3)O2)cc1 (stereo unspecified) | 10%[11.4 µM] | -9% | -11% | 12% | ?
O=C(/C=C/c1ccc(OCc2ccccc2)cc1)c1cccs1 | nt | nt | 17% | nt | nt
Cc1ccccc1NC(=O)c1nc[nH]c1C(=O)NCc1ccccc1 | -22% | 13µM* | 25µM* | 9% | ?
COc1ccc(C(=O)OCCN2CCOCC2)cc1OC | 12% | 10µM* | -27% | -6% | -3%
CC(C)n1c(C(=O)OCC(=O)NCc2ccc3c(c2)OCO3)cc2occc21 | ? | 19% | 0% | 16µM* | ?
O=C(Cn1c(=O)c2cccn2c2cccnc21)NCc1ccccc1F | nt | nt | nt | nt | -2%
